Test results as given in the OligoGym collection.

biological target: GPS1; experiment: pooled miR-30 sensor sort-seq; sequence = guide strand; details: shRNA
Also: reference of the scale not given here.

Sequence	sensor-assay potency score (higher = more potent)
TTCATCTCGTCCAGCATCTTGA	-0.805
TACTGTTCCAGATCCAGGCTGG	0.176
TAGCACTTGAGGGCGTTGCTGA	-0.484
TTGCGCTGCAGCTCCTGCCGGT	-0.804
TTGTAGTTCTTCAGGTCTGTGT	-0.35
TTGACATGGATCTGGTTGCGGA	-0.378
TTGAAGGCTGCCGCCATCCTAT	-1.18
AAGAACAACTTGAAGGAGCTGC	0.981
AACAACTTGAAGGAGCTGCTGG	-0.415
TTGCTGTGTGAGTCCACACGGG	-0.414

biological target: GPT2; experiment: as above; details: shRNA

Sequence	sensor-assay potency score (higher = more potent)
TACAGCACCTTCTTGAAGGAGT	-0.472
TTGGTTAAACAGGTCTTCCGTC	0.251
TTGATCACCTCCATGTAGCCTC	0.135
TTCAGGATCGTAGAAATGCCGT	-0.741
TTGGCAGGAATGAAGATCCGAG	-0.485
TTCACCTTCTGCAGCACCGTTT	-0.638
TTTCACCTTCTGCAGCACCGTT	-1.46
TCTGTAACCACACTCGCCCATG	-1.08
TAACAGATTCAGAGAACCCTGG	0.0686
TCATGCAGTAGAACATGTCTGG	0.355
TTAGCATCTTCTGGGAAGCTGG	-0.879

biological target: GPX1; experiment: as above; details: shRNA

Sequence	sensor-assay potency score (higher = more potent)
AACATCGTTGCGACACACCGGA	-0.00294
ATTCAGAATCTCTTCGTTCTTG	0.126
TTCAGAATCTCTTCGTTCTTGG	0.596
ATTCTCGATAAGTAGTACCTTG	-0.704
TTCCAGGCAACATCGTTGCGAC	-1
ACATCGTTGCGACACACCGGAG	-1.77
TAGGTTTAGAGGAAACACCCTC	-0.561
AATCTCTTCGTTCTTGGCGTTC	-1.08
TTCATCTGGGTGTAGTCCCGGA	-0.32
TTTTCTATGAGTCACCGGGATT	-1.88
TTGGGGTCGGTCATAAGCGCGG	-1.09
TTCGTTCTTGGCGTTCTCCTGA	0.781

biological target: GPX2; experiment: as above; details: shRNA

Sequence	sensor-assay potency score (higher = more potent)
TTGAGCTGGGTGAAGTCCCGGG	-0.183
TTGAAATCTACCTTCTCCCCAT	0.588
TTGATGGTTGGGAAGGTGCGGC	-0.796
TATTGGTCTCTTCTAGCAGAGT	-1.55
TTGGACAAGGGTGAAGGTGGGC	0.00355
ATACTTGAGACTGTTCAGGATC	-0.893
TTCCAGGCCACATCTGAGCGGC	-0.521
